Compound activity (PubChem BioAssay)
JMJD2A Tudor inh = JMJD2A Tudor domain (human) inhibition; O75164; AlphaScreen JMJD2A-Tudor / H3K4me3 peptide binding; Potency, µM (doses to about 114 µM), for inactives: at the highest dose activity change, negative = inhibition, usual class: inhibitors; 390,000 compounds, 4.4% hits; AID 504339; also: % is scaled to controls: 0 for no effect and ±100 for the full control effect; nearly all actives have a fitted effect of over 50% in size
G9a block = blocks human histone lysine methyltransferase G9a | G9a H3K9 monomethylation, AlphaScreen, 2 h | Potency, µM (top dose mostly 102 µM), for inactives: top-dose activity, negative = inhibition, most hits filed as inhibitors | 350,000 compounds, 8.8% hits | AID 504332; also: % is scaled to controls: 0 for no effect and ±100 for the full control effect; nearly all actives have a fitted effect of over 75% in size
Target sequence (Q96KQ7 913-1193 limits assumed): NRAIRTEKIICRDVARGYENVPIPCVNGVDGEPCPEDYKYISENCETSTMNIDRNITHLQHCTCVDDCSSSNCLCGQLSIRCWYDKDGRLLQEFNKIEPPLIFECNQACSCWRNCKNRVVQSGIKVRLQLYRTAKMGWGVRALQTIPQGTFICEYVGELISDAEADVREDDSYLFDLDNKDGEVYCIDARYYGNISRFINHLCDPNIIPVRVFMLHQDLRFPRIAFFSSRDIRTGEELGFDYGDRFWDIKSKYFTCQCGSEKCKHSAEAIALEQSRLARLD
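AlphaScreen read-out: biotin-H3K9 peptide (500 nM) methylation by 20 nM enzyme with 20 uM SAM, 2 h at room temperature after 15 min compound preincubation; anti-monomethyl H3K9 antibody plus donor/acceptor beads, 10 min dark.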
BAZ2B block = BAZ2B (human) inhibition | 360,000 compounds, 4.4% hits | AlphaScreen BAZ2B-H3K14Ac peptide displacement | Potency, µM (doses to about 114 µM), for the others: at the highest dose activity change, negative = inhibition, usual class: inhibitors | AID 504333 | Q9UIF8; also: % is scaled to controls: 0 for no effect and ±100 for the full control effect; nearly all actives have a fitted effect of over 60% in size
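AlphaScreen luminescence quantifies BAZ2B engagement of H3K14Ac peptide; the protein and biotinylated peptide are both at 50 nM final, buffer PBS pH 7.4 with 0.01% Tween-20, all steps at room temperature.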
HP1b chromo inh = blocks HP1-beta chromodomain binding to methylated histone tails | AlphaScreen HP1-beta / biotin-H3K9me3 peptide binding | P83916 | 390,000 compounds, 0.56% hits | Potency, µM (titrated, usually from 114 µM), for inactives: top-dose activity change, negative = inhibition, actives largely listed as inhibitors; also: nearly all actives have a fitted effect of over 70% in size
Target sequence (P83916 whole entry, looked up): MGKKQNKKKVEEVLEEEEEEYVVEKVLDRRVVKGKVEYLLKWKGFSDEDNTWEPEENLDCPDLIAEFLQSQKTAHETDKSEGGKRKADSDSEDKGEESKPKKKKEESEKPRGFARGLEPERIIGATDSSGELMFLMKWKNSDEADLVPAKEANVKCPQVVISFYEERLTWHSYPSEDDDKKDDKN
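Compound inhibition of the preformed complex between 50 nM HP1-beta and 50 nM biotinylated H3K9me3 peptide was read by AlphaScreen. Buffer was PBS pH 7.4 with 0.01% Tween-20. Incubations ran 30 min at room temperature, with 10 ug/mL donor/acceptor beads.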
L3MBTL1 inh = L3MBTL1 (human) inhibition. Q9Y468. AlphaScreen L3MBTL1–H3K9me1 peptide binding. Potency, µM (highest dose often 57.1 µM), inactives show at the top dose activity, negative = inhibition, hits mostly inhibitors. 230,000 compounds, 0.66% hits. AID 485360; also: % is scaled to controls: 0 for no effect and ±100 for the full control effect; nearly all actives have a fitted effect of over 60% in size
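Displacement of a biotinylated histone H3(1-15) peptide monomethylated at Lys9 (75 nM) from L3MBTL1 (50 nM) was measured by AlphaScreen after a 30 min room-temperature compound incubation; cefsulodin titration served as intraplate control.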
GLS inhibitor = inhibitors of human glutaminase (GLS); O94925; GLS enzymatic activity, qHTS titration; Potency, µM (series often up to 45.5 µM), inactives show at the highest dose activity change, negative = inhibition, most hits filed as inhibitors; 410,000 compounds, 0.21% hits; AID 624170; also: % is scaled to controls: 0 for no effect and ±100 for the full control effect
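Two-point fluorescence kinetic (t0, 30 min RT) for hKGA; glutamate detected via glutamate oxidase–HRP–Amplex Red. Substrate: 1 mM L-glutamine solution; buffer 45 mM KH2PO4, pH 8.2.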
Starred values were filed as active, the others as inactive; [ ] = dose if it differs, or a comment. Most compounds without a hit are left out; they make up all but 10% or so of the library. Calls follow the shape of the dose curve; as a rule, active = well fitted curve in the direction sought with a large enough effect; inconclusive = small, poorly fitted or top-dose-only effect, or another doubt; inactive = no such curve, though single readings can be large; an effect the other way counts as inactive or inconclusive. Potency is read from the fitted curve at half-maximal effect.

`Cc1ccccc1OCC(=O)NCC(C)NC(=O)COc1ccccc1C` (configuration not stated) gave JMJD2A Tudor inh -8%[57.1 µM] and HP1b chromo inh 2%[57 µM].
For NC(=O)CSc1nnc(Cc2csc(Nc3ccccc3)n2)n1Cc1ccccc1 the results were JMJD2A Tudor inh inconclusive, G9a block 35µM*, BAZ2B block 4%, HP1b chromo inh 19%, L3MBTL1 inh -10% and GLS inhibitor 70%.
Screening CN(C)CCCN(C(=O)c1ccc(S(=O)(=O)N2CCc3ccccc3C2)cc1)c1nc2c(F)cccc2s1 returned JMJD2A Tudor inh -7%, G9a block -12%, BAZ2B block -9%, HP1b chromo inh 35% and GLS inhibitor -7%.
Screening CCOc1cc(N2CCOCC2)c(OCC)cc1NC(=O)c1ccc2ccccc2n1 returned JMJD2A Tudor inh 22µM*, G9a block 18µM*, BAZ2B block 16µM*, HP1b chromo inh inconclusive, L3MBTL1 inh -23% and GLS inhibitor 0%.
Cc1cccc(OCCn2c(=S)[nH]c3ccccc32)c1 was read as JMJD2A Tudor inh inconclusive, G9a block 1.6µM*, BAZ2B block inconclusive, HP1b chromo inh -61%, L3MBTL1 inh inconclusive and GLS inhibitor -6%.
`COc1cccc(/C=C/c2nc(S(=O)(=O)c3ccccc3)c(N(C)C)o2)c1` gave JMJD2A Tudor inh -4%, G9a block -18%, BAZ2B block -4%, HP1b chromo inh 26% and GLS inhibitor -2%.
Screening Cc1ccc(N)cc1S(=O)(=O)N(C)C returned JMJD2A Tudor inh -22%, G9a block -6%, BAZ2B block -32%, HP1b chromo inh 37%, L3MBTL1 inh -20% and GLS inhibitor -12%.
C[C@@H]1C(SC2Cn3cnc[n+]3C2)=C(C(=O)[O-])N2C(=O)[C@H]([C@@H](C)O)[C@@H]12 (some centres not stated) was read as G9a block 32%[59 µM] and GLS inhibitor -11%.
`C#CCOCCOCCOCCNc1nc(N2CCN(C(=O)[C@H](Cc3cc4ccccc4[nH]3)n3cc([C@@H](N)C(C)CC)nn3)CC2)nc(N2CCN(C(=O)[C@H](CCCCN)n3cc([C@@H](N)CC(C)C)nn3)CC2)n1` (some centres not stated) gave JMJD2A Tudor inh 45µM*, G9a block -5%[12.7 µM], BAZ2B block 35µM*, HP1b chromo inh -4%, L3MBTL1 inh -12% and GLS inhibitor 18%.
`CCOC(=O)c1c(NC(=O)c2ccccc2)sc2c(O)c(CN(CC)CC)ccc12` gave JMJD2A Tudor inh -22%, G9a block 50µM*, BAZ2B block -8%, HP1b chromo inh -5%, L3MBTL1 inh -6% and GLS inhibitor -3%.
`COc1ccc(C(F)(F)F)cc1NC(=O)C(OC(=O)CNC(=O)c1ccccc1)c1ccccc1` (configuration not stated) gave JMJD2A Tudor inh -25%.
For CC(C)Oc1ccccc1-c1nc(SCC(=O)c2ccc(F)cc2)n[nH]1 the results were JMJD2A Tudor inh -7%, G9a block 2%[59 µM], BAZ2B block -2%, HP1b chromo inh 51% and GLS inhibitor 1%.
CCOc1ccc2nc(SC3CC(=O)N(c4cccc(OC)c4)C3=O)sc2c1 (configuration not stated) was read as JMJD2A Tudor inh -28%, G9a block 10µM*, BAZ2B block 3%, HP1b chromo inh 39%, L3MBTL1 inh 5% and GLS inhibitor 1%.
Screening COC(=O)c1ccc(COc2ccccc2/C=C/C(=O)c2ccc(OCC(=O)O)cc2)cc1 returned JMJD2A Tudor inh -23%, G9a block 50µM*, BAZ2B block inconclusive, HP1b chromo inh -3% and GLS inhibitor inconclusive.
Screening CCOC(=O)NC1(NC(C)C)Oc2ccccc2O1 returned JMJD2A Tudor inh 7%[11.4 µM], G9a block 10µM*, BAZ2B block 7%, HP1b chromo inh -24% and GLS inhibitor 55%.
`CN(c1ccccc1)c1ccc(/C=C(\C#N)c2nnc3n2CCCCC3)cc1[N+](=O)[O-]` gave JMJD2A Tudor inh 45µM*, G9a block 40µM*, BAZ2B block 45µM*, HP1b chromo inh inconclusive, L3MBTL1 inh inconclusive and GLS inhibitor 3%.
`Cc1ccc(NC(=O)CN2C(=O)CSc3ccc(S(=O)(=O)N4CCCC4)cc32)cc1F` gave JMJD2A Tudor inh -31%, G9a block -15%[59 µM], BAZ2B block -33%, HP1b chromo inh 41% and GLS inhibitor 8%.
Screening Cc1ccc(NC(=S)N2CCOCC2)cc1 returned JMJD2A Tudor inh 5%[57.1 µM], G9a block -3%[59 µM], BAZ2B block 5%, HP1b chromo inh 28%, L3MBTL1 inh 4% and GLS inhibitor 10%.
For Cc1cccc(C)c1OCCCCN1CCCCC1 the results were JMJD2A Tudor inh 28µM*, G9a block 79µM*, BAZ2B block inconclusive, HP1b chromo inh inconclusive, L3MBTL1 inh -7% and GLS inhibitor -7%.
For COc1ccc(OC)c(CNCCNC(=O)c2ccco2)c1 the results were G9a block inconclusive and BAZ2B block 56µM*.
Screening COc1ccc(-c2nnc(SCC(=O)Nc3cccc(C(F)(F)F)c3)s2)cc1 returned JMJD2A Tudor inh -4%, G9a block 10%[59 µM], BAZ2B block 5%, HP1b chromo inh 27%[57 µM] and GLS inhibitor -2%.
`COC(=O)c1ccccc1NC(=O)Cn1nc(C)c2nn(-c3ccc(Cl)cc3)c(C)c2c1=O` gave JMJD2A Tudor inh -15%, G9a block 4%[59 µM], BAZ2B block 3%, HP1b chromo inh 14%[57 µM] and GLS inhibitor 0%.
COc1ccc(NC(=O)Cn2c(=O)n(-c3cccc(C(F)(F)F)c3)c(=O)c3sccc32)cc1 was read as JMJD2A Tudor inh 6%, G9a block -1%[59 µM], BAZ2B block -2%, HP1b chromo inh 28% and GLS inhibitor 3%.
`Cc1ccc(CN(C(=O)COc2ccc(C(C)C)cc2)C2CCS(=O)(=O)C2)o1` (configuration not stated) gave JMJD2A Tudor inh inconclusive, G9a block inconclusive, BAZ2B block inconclusive, HP1b chromo inh -11% and GLS inhibitor 1%.
O=C(Nc1ccc(F)cc1C(F)(F)F)C1CCN(c2ncccn2)CC1 was read as JMJD2A Tudor inh -10%, G9a block -24%[59 µM], BAZ2B block -8%, HP1b chromo inh 36% and GLS inhibitor -2%.
`COc1cccc(CNCc2ccccc2OC)c1` gave JMJD2A Tudor inh -100%, G9a block 32µM*, BAZ2B block -5%, HP1b chromo inh inconclusive, L3MBTL1 inh 1% and GLS inhibitor -3%.
